# Records with an inconclusive call do not appear. Activity calls are given as the source filed them. Unless noted, calls follow the shape of the dose curve; as a rule, active = well fitted curve in the direction sought with a large enough effect; inconclusive = small, poorly fitted or top-dose-only effect, or another doubt; inactive = no such curve, though single readings can be large; an effect the other way counts as inactive or inconclusive.
# Experiments:
# [1] = AP1 Signaling Pathway (AID 357; active = well fitted curve in either direction with a large enough effect, not every such curve was filed as active;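 also: ME-180 reporter cells stimulated with EGF at its EC50 level; % is scaled to controls: 0 for no effect and ±100 for the full control effect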); details: ME-180 AP-1-bla reporter, EGF-induced, beta-lactamase ratio, 5 h; at 7.69 µM (top of the series) unless noted
# Outline: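 Titration-series screen for positive or negative modulators of EC50 EGF-induced signaling in ME-180 cells carrying an AP-1-driven beta-lactamase reporter. After 5 hours at 37 degrees Celsius, CCF4 460nm/530nm emission ratio gave %Activity; AC50 values derived.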
# [2] = target: Cytochrome P450 1A2 (Homo sapiens) (UniProt P05177); assay: p450-cyp1a2 (AID 410; calls by dose curve;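 also: -100% = full effect of reference inhibitor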)
# Outline: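 Human CYP1A2 (20nM) demethylated Luciferin-ME at its Km (100uM) in 100mM KPO4. After 10 min compound preincubation, NADPH regeneration ran the reaction 60 min at room temperature. Luciferin was read by luminescence, normalized to 57 uM furafylline.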
# [3] = NFAT Signaling Pathway (AID 444; active = well fitted curve in either direction with a large enough effect, not every such curve was filed as active;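 also: carbachol stimulus at about its EC50 of 1 µM final; % is scaled to controls: 0 for no effect and ±100 for the full control effect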); details: Jurkat NFAT-bla M1, carbachol, beta-lactamase ratio, 5 h; at 7.69 µM (top of the series) unless noted
# Outline: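 Jurkat cells with NFAT-driven β-lactamase reporter and co-expressed M1 receptor, stimulated with carbachol (final 1 uM, ~EC50), compound titration, 5 h at 37 °C. CCF4 loaded 1 h at RT; 460/530 nm ratio gave %activity and AC50.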
# [4] = Stat Signaling Pathway (AID 446; active = well fitted curve in either direction with a large enough effect, not every such curve was filed as active;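 also: ME-180 cervical cancer cells given 40 pM IL-6 alongside compound; SIE-controlled beta-lactamase reporter measured as 460/530 nm FRET emission ratio; % is scaled to controls: 0 for no effect and ±100 for the full control effect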); details: ME-180 (cervical carcinoma) SIE beta-lactamase reporter, IL-6 stimulated, 5 h; at 7.69 µM (top of the series) unless noted
# Outline: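 IL-6/STAT signaling read in ME-180 cells via an SIE beta-lactamase reporter. Stimulus was 40 pM IL-6 (its AC50) for 5 hrs, so both activation and inhibition register.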
# [5] = target: Glucocorticoid receptor (Homo sapiens) (UniProt P04150); assay: GR-EFC Redistribution (AID 451; calls by dose curve; also: potency is read from the fitted curve at half-maximal effect); details: CHO-K1 GR-EFC translocation, beta-gal luminescence, 2 h
# Outline: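 CHO-K1 cells expressing nuclear EA and GR-ED fragments of b-gal; compounds titrated up to 46 uM final, 2 h at 37 C. GR nuclear translocation read as complemented b-gal luminescence after 1 h RT detection.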
# [6] = target: Mitogen-activated protein kinase 10 (Mus musculus) (UniProt Q61831); assay: JNK3 AlphaScreen Assay (AID 530; active = well fitted curve in either direction with a large enough effect, not every such curve was filed as active;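 also: kinase came from lysate of stimulated human HepG2 cells; signal reports phosphorylation of biotinylated GST-cJun 1-79 at Ser73 with 10 µM ATP; % is scaled to controls: 0 for no effect and ±100 for the full control effect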)
# Outline: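 qHTS format: compounds tested as titrations against IL-1beta/TNF-alpha-activated HepG2 lysate JNK3 with biotin-GST-cJun substrate and 10 uM ATP at room temperature. Loss of anti-phospho-cJun AlphaScreen signal indicates inhibition.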
# [7] = target: 3',5'-cyclic-AMP phosphodiesterase 4B (Homo sapiens) (UniProt Q07343); assay: qHTS Assay for Inhibitors of PDE-IV (AID 607; active = well fitted activation curve with a large enough effect in the main read-out, with a control signal flat, not every such curve was filed as active; also: % of control where 0% means no effect)
# Outline: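 Live HEK293 cells with a modified cyclic nucleotide-gated (CNG) channel report intracellular cAMP via membrane-potential dye fluorescence (ex 535/em 590 nm). Endogenous PDE-IV was targeted. Compounds were tested at up to 22.9 uM final; RO 20-1724 100 uM served as control.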
# [8] = target: Cytochrome P450 3A4 (Homo sapiens) (UniProt P08684); assay: qHTS Assay for Activators of Cytochrome P450 3A4 (AID 885); also: nearly all actives have a fitted effect of over 65% in size
# Outline: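 Quantitative HTS format: compounds preincubated with 20nM human CYP3A4 and Luciferin-PPXE substrate at KM, reaction started by NADPH regeneration, stopped after 60 min, luciferase luminescence read 20 min later.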
# [9] = qHTS Assay for Lipid Storage Modulators (AID 1519; calls by dose curve); details: Drosophila S3 cells, BODIPY lipid droplet/cell ratio, laser cytometry, cells loaded with oleic acid
# Outline: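 Cells seeded at 5,000 per well were treated with compounds over a concentration series and loaded with oleic acid (400 uM, as added). Lipid droplet fluorescence (488 nm excitation, 500-530 nm channel) was read by laser-scanning cytometry and normalized to 20 uM Triacsin C.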
# [10] = Primary qHTS for small molecule stabilizers of the endoplasmic reticulum resident proteome: Secreted ER Calcium Modulated Protein (SERCaMP) assay (AID 1508630); also: % is scaled to controls: 0 for no effect and ±100 for the full control effect
# Outline: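 GLuc-SERCaMP-expressing SH-SY5Y cells, pretreated 16 h with compound, are challenged with thapsigargin to empty ER calcium stores; after 4 h, coelenterazine is added directly to the medium and luminescence is imaged.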
# [11] = Primary qHTS for inhibitors of nuclear receptor binding SET domain protein 2 (NSD2) in an isogenic RCH-ACV NSD2 p.E1099K mutant (9B) (AID 1645876); also: nearly all actives have a fitted effect of over 70% in size; also: potency is read from the fitted curve at half-maximal effect
# [12] = Primary qHTS for inhibitors of nuclear receptor binding SET domain protein 2 (NSD2) in an RCH-ACV wild type WT cells (2C) (AID 1645877); also: nearly all actives have a fitted effect of over 70% in size; also: potency is read from the fitted curve at half-maximal effect
# [13] = target: Phospholipid hydroperoxide glutathione peroxidase GPX4 (Homo sapiens) (UniProt P36969); assay: Primary qHTS Assay for Inhibitors of Recombinant Selenoprotein Glutathione Peroxidase 4 (GPX4) (AID 1845192); details: outcome: dose series up to 50 µM unless noted; also: nearly all actives have a fitted effect of over 65% in size
# Outline: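 GR-coupled assay: recombinant GPX4 preincubated 30 min with compound at room temperature; final 200 nM GPX4, 1 mM GSH, 0.5 mM cumene hydroperoxide, 0.5 mM NADPH, 100 nM GR, 0.01% BSA, pH 7.5 Tris. NADPH fluorescence (340/450 nm) read at 0 and 15 min.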
# [14] = qHTS drug screen for cell cycle checkpoint inhibitors in PARPi-resistant BRCA-mutant ovarian cancer cell lines. (AID 1963452; calls by dose curve; also: potency is read from the fitted curve at half-maximal effect); details: PEO1/OlaR viability, CellTiter-Glo luminescence, 96 h; for Z-AUC: stronger effect = lower value
# Outline: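 PEO1, PEO4 and PEO1/OlaR ovarian cancer cells, 600 per well, exposed 96 h at 37C to a dilution series. Viability read by CellTiter-Glo luminescence, normalized to DMSO and empty wells; activity summarized as Z-AUC.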
# [15] = target: Glutathione peroxidase 1 (Homo sapiens) (UniProt P07203); assay: Primary qHTS Assay for Inhibitors of Recombinant Selenoprotein Glutathione Peroxidase 1 (GPX1) (AID 1845191); also: nearly all actives have a fitted effect of over 65% in size
# Outline: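 GR-coupled assay: compounds preincubated 30 min at room temperature with GPX1, then reaction started with CHP; final 10 nM GPX1, 1 mM GSH, 0.5 mM CHP, 0.5 mM NADPH, 100 nM GR, 0.01% BSA, pH 7.5 Tris buffer. NADPH fluorescence (340/450 nm) read at 0 and 15 min.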
# [16] = measured here: PEO1 parental Z-AUC
# Phospholipid hydroperoxide glutathione peroxidase GPX4 (Homo sapiens), sequence (P36969 whole entry, looked up): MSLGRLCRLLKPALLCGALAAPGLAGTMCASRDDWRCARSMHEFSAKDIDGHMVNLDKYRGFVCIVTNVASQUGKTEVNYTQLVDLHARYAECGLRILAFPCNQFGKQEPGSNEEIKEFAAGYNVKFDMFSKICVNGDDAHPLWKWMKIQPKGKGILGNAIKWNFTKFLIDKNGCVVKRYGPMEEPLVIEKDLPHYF
# Glutathione peroxidase 1 (Homo sapiens), sequence (P07203 whole entry, looked up): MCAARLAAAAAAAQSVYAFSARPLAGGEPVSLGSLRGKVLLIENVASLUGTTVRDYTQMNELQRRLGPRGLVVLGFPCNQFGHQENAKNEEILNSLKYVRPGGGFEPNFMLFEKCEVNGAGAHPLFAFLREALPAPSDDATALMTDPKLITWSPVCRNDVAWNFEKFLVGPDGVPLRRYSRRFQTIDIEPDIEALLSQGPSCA
# Cytochrome P450 1A2 (Homo sapiens), sequence (P05177 whole entry, looked up): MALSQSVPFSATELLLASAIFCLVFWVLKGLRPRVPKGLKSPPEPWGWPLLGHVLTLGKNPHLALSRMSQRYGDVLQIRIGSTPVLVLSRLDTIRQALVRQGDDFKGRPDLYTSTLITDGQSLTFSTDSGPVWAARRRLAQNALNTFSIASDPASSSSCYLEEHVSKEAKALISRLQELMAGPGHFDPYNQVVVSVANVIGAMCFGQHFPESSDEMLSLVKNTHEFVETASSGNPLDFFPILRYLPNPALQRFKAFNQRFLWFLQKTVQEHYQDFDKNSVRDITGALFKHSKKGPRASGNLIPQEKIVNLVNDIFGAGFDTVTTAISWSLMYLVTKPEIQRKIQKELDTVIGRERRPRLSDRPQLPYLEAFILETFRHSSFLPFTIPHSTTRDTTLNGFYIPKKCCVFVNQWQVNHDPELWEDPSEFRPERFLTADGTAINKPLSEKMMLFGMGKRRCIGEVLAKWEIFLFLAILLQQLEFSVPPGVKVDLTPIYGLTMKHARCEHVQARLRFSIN
# Cytochrome P450 3A4 (Homo sapiens), sequence (P08684 whole entry, looked up): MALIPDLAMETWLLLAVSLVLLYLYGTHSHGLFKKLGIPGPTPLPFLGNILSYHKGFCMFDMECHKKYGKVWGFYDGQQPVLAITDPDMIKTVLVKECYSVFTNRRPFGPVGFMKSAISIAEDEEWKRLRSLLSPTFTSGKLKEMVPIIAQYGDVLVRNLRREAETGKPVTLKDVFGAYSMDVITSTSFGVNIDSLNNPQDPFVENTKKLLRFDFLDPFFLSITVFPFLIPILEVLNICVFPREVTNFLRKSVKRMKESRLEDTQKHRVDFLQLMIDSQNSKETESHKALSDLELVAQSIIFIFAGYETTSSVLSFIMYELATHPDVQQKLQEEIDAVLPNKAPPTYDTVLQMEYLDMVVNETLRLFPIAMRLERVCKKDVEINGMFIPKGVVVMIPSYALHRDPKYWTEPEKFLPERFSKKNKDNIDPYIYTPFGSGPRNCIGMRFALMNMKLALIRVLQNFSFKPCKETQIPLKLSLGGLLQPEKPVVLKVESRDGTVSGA
# 3',5'-cyclic-AMP phosphodiesterase 4B (Homo sapiens), sequence (Q07343 whole entry, looked up): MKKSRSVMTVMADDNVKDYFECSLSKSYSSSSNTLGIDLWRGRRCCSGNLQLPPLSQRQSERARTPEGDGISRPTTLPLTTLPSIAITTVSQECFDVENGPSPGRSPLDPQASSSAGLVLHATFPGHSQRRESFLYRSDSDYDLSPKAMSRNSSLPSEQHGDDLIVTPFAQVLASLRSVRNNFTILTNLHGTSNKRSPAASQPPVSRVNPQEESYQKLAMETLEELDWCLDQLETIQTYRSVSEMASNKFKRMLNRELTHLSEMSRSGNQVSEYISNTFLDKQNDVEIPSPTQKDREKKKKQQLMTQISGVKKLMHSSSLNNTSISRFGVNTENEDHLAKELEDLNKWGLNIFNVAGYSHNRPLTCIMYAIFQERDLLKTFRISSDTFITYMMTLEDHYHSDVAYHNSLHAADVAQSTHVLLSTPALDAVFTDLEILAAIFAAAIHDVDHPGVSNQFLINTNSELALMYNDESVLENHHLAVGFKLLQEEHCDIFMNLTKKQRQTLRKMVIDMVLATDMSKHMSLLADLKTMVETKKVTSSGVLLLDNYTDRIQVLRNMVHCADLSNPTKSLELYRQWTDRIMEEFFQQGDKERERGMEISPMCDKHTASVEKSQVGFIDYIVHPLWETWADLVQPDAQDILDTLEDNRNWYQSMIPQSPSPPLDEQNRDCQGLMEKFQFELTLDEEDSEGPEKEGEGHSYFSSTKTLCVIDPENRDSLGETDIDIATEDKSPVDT
# Glucocorticoid receptor (Homo sapiens), sequence (P04150 whole entry, looked up, the tested form may be a part): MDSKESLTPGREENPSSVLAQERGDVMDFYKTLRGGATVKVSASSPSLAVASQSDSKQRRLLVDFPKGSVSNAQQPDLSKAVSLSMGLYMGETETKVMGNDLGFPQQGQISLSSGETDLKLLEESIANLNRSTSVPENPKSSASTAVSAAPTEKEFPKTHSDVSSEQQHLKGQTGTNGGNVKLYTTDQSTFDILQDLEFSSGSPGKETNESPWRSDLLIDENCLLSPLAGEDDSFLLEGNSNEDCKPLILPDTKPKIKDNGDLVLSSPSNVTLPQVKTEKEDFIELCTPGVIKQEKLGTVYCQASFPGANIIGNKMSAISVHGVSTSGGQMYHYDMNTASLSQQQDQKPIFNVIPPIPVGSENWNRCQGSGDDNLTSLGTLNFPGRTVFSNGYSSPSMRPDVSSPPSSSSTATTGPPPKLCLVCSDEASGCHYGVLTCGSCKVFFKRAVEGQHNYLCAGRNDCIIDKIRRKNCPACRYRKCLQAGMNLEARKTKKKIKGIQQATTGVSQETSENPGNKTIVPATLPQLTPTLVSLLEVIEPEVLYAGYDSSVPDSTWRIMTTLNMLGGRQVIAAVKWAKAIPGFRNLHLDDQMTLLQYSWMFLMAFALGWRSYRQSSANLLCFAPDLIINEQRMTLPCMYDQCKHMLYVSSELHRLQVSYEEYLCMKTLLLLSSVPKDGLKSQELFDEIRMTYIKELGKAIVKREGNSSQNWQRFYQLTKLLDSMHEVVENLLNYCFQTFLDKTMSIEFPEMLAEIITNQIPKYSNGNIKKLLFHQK
smiles,measurement,setting,value
COc1ccc(NC(=O)N2CC[C@@]3(CCCN(C(=O)c4cccn4C)C3)C2)cc1,"activity change, negative = inhibition",[1],-0.362% (inactive)
same,Potency,[2],inactive
same,"activity change, negative = inhibition",[3],4.79% (inactive)
same,"activity, negative = inhibition",[4],8.48% (inactive)
same,Potency,[5],> 46000 nM (inactive)
same,outcome,[6],inactive
same,Potency,[7],inactive
same,Potency,[8],inactive
same,"activity change, negative = inhibition",[9]; at 57.5 µM (top of the series),2.71% (inactive)
same,max response,[9]; measured here: cell count channel max response,12%
same,max response,[9]; measured here: lipid channel max response,14.4%
same,Potency,[10],inactive
O=C(C[C@@H]1C/C=C\CCC(=O)O[C@H](c2ccccc2)CNC1=O)NCc1ccc(Cl)cc1,Potency,[11],inactive
same,Potency,[12],inactive
same,Potency,[13],inactive
same,Z-AUC,[14],-0.618 (inactive)
same,Z-AUC,[14]; [16],0.123
same,Z-AUC,[14]; measured here: PEO4 Z-AUC,-0.716
C=C1C[C@@H]2CC[C@@]34C[C@H]5O[C@H]6[C@@H](O3)[C@H]3O[C@H](CC[C@@H]3O[C@H]6[C@H]5O4)CC(=O)C[C@@H]3[C@@H](OC)[C@@H](C[C@H](O)CN)O[C@H]3C[C@H]3O[C@@H](CC[C@@H]1O2)C[C@@H](C)C3=C,Potency,[11],1.4 nM (active)
same,Potency,[12],1.1 nM (active)
same,Potency,[15],inactive
same,Potency,[13],inactive
same,Potency,[14],8.9 nM (active)
same,Z-AUC,[14]; [16],-3.01
same,Z-AUC,[14]; measured here: PEO4 Z-AUC,-2.65

# — PubChem BioAssay (NCATS)
